In the library only some 3.2% were active in any assay of this set; here they are far more common.
GDH-TPI inh: GDH-TPI coupling enzyme inhibitors, primary screen, artefact control for M. tuberculosis FBA inhibitor project, biochemical, absorbance, full deck; GDH-TPI coupled enzyme counterscreen, NADH absorbance; inhibition, % at 4.8 µM; 360,000 tested, 1.2% active; AID 588335, 2011; in the data active = inhibition above about 30%;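 note: 0% = DMSO wells and 100% = wells lacking the enzyme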
FBA Mtb inh: Mtb FBA enzyme inhibitors, primary screen, biochemical, fluorescence, strain H37Rv | Fructose-bisphosphate aldolase (Mycobacterium tuberculosis (strain ATCC 25618 / H37Rv)), … | purified M. tuberculosis FBA, fluorescence read-out | inhibition, % at 1 µM | 360,000 tested, 2.3% active; in the data active = inhibition above about 27%;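 note: 0% = vehicle and 100% = reference inhibitor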
Mtb bLac sens: beta-lactam sensitization of Mtb H37Rv, H37Rv; M. tuberculosis H37Rv growth with meropenem, percent inhibition; inhibition, % at 25 µM; 330,000 tested, 0.27% active; AID 434955, 2010; call rule not given here;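 note: growth measured after seven days incubation then overnight dye step; 0% = bacteria only wells and 100% = bacteria with antibiotic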
Mtb UGM inh: M. tuberculosis UGM enzyme inhibitors, primary screen, biochemical, fluorescence polarization, single point; purified UGM, fluorescence polarization probe displacement; UDP-galactopyranose mutase (Mycobacterium tuberculosis (strain ATCC 25618 / H37Rv)), …; 320,000 tested, 0.06% active; inhibition, % at 10 µM; in the data active = inhibition above about 10%, passing the limit was not always enough
Rv3671c inh: Rv3671c serine protease inhibitors, primary screen, biochemical, fluorescence polarization, M. tuberculosis H37Rv. P9WHR9. inhibition, % at 5.96 µM. 320,000 tested, 0.048% active. AID 2606, 2010; in the data active = inhibition above about 38%;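 note: extracellular domain of Rv3671c used as enzyme; 0% = enzyme with DMSO and 100% = no enzyme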
Target sequence (P9WHR9 whole entry, looked up, the tested form may be a part): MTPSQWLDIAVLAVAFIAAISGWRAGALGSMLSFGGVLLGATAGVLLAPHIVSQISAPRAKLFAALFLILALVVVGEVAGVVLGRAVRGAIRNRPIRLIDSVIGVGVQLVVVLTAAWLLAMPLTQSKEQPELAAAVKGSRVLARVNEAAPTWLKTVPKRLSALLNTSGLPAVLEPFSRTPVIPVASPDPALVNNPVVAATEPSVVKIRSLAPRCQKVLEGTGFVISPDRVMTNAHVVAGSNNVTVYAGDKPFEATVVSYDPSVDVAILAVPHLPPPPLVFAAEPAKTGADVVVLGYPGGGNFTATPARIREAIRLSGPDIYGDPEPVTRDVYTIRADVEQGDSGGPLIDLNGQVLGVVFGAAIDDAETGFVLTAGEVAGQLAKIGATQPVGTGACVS
PriA SSB inh: inhibitors of Klebsiella pneumoniae PriA binding to SSB C-terminal tail, primary screen, biochemical, AlphaScreen. AlphaScreen SSBct-PriA binding, biotinylated peptide. inhibition, % at 33 µM. 430,000 tested, 0.6% active. AID 1272365, 2023; in the data active = inhibition mostly above about 37%, no sharp cut-off; inactive = mostly below about 20%;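 note: plate controls were negative control peptide for no effect and reference peptide for full effect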
Starred values were filed as active, the others as inactive; i = inactive; . = no result given; + = active, no number; ! = not active in a repeat.

SMILES	GDH-TPI inh	FBA Mtb inh	Mtb bLac sens	Mtb UGM inh	Rv3671c inh	PriA SSB inh
Cc1nn(-c2ccccc2)c(C)c1C=NNc1nc2ccccc2[nH]1	.	.	.	.	.	56*
COc1cc(/C=N/NC(=S)Nc2cccc(Cl)c2C)ccc1OCC(=O)N1CC(C)OC(C)C1 (stereo not drawn)	33*	-2	2	0	6	.
COc1ccc(C(=O)NN=C(C)c2ccccn2)cc1OC	.	.	.	.	.	83*
CCc1ccc(N=C2NC(=O)/C(=C/c3ccc(OCC(=O)O)cc3)S2)cc1	40*	-2	-4	-2	-1	-26
O=C(Nc1nnc(-c2ccccn2)o1)c1ccccc1F	.	.	.	.	.	-15
CN(c1ccccc1)c1ccc(/C=N/N2CCOCC2)cc1	31*	0	3	0	-1	.
CC(C)C(=O)N1CCc2ccc(NC(=O)c3ccccc3F)cc2C1	.	.	.	.	.	-8
CCOc1cc(C=NNC(=O)OC)ccc1OCCSc1ccc(Cl)cc1	.	.	.	.	.	2
CCN(CC)S(=O)(=O)c1ccc(C(C)=O)c(NC(=O)c2cc3c(=O)n4ccccc4nc3s2)c1	.	.	.	.	.	18
COc1ccc(CCNC(=O)c2ccc(-c3ccccc3F)o2)cc1	.	.	.	.	.	-20
Cn1cc(C(=O)N/N=C/c2ccc3c(c2)OCO3)c2ccccc21	34*	2	-6	1	6	i
Nc1ccc2nc(-c3ccccc3)c(-c3ccccc3)nc2c1	7	2	5	-1	3	-3
CC1CCCN(CCCNC(=O)c2cc3c(s2)-c2ccccc2OC3)C1 (stereo not drawn)	23	.	0	0	-7	-14
O=[N+]([O-])c1ccccc1NN=Cc1c[nH]c2ccccc12	.	.	.	.	.	46
Cc1ccccc1NC(=S)NNc1ccc([N+](=O)[O-])cc1	.	.	.	.	.	19
COc1ccccc1-c1c(C)oc2c(CN3CCN(CCO)CC3)c(O)ccc2c1=O	14	176*	.	.	.	-18
O=C(Nc1nccs1)c1ccc(-c2ccc(F)cc2)o1	18	4	93	-1	-11	13
CCCCN(C)Cc1c(O)ccc2c(=O)c(-c3ccccc3OC)coc12	41*	163*	-8	1	1	1
Cc1ccc2nc(C)c(C(=O)N/N=C/c3ccc(N4CCOCC4)cc3)cc2c1	41*	-3	-3	-1	8	.
CCOc1cccc(-c2c(C(=O)N/N=C(\C)c3cccs3)nnn2-c2nonc2N)c1	11	-2	-2	-1	0	.
O=C(c1ccc(N2CCN(C(=O)c3ccc(F)c(F)c3)CC2)cc1)c1cccc(F)c1	32*	-1	14	1	0	-6
CCc1nnc(NC(=O)c2ccc(S(=O)(=O)N3CCCC(C)C3)cc2)o1 (stereo not drawn)	3	2	84	0	4	-5
COc1cc2c3nnc(-c4ccc(F)cc4)c-3cn(Cc3ccc(C)cc3)c2cc1OC	7	3	-5	15*	3	-22
COc1ccccc1-c1nc(SCC(=O)Nc2nnc(C)s2)c2c(=O)n(C)c(=O)n(C)c2n1	.	.	.	.	.	-10
O=C(NN=Cc1ccc2c(c1)OCO2)c1ccc2c(c1)OCCO2	.	.	.	.	.	-12
SMILES	GDH-TPI inh	FBA Mtb inh	Mtb bLac sens	Mtb UGM inh	Rv3671c inh	PriA SSB inh
COc1ccc(CCNC(=O)c2cnc3scc(C)n3c2=O)cc1OC	33*	5	-6	4	4	-2
O=C(Nc1ccc2c(c1)CCCN2S(=O)(=O)c1cccs1)c1cccc(Br)c1	.	.	.	.	.	-21
COC(=O)[C@H](CCSC)NC(=O)c1cc2c(cn1)[nH]c1ccccc12	10	14	91	0	-1	6
COc1cccc(C(=O)N(CCN2CCOCC2)c2nc3c(C)ccc(C)c3s2)c1OC	.	.	.	.	.	0
Cc1onc(-c2ccccc2)c1C(=O)NC(=S)NNC(=O)c1ccccc1O	16	9	8	0	14	64*
CCCN1CCCc2cc(CCNS(=O)(=O)c3ccc(OC)c(Cl)c3)ccc21	.	.	.	.	.	44*
COC(=O)Cc1c(C)c2ccc(OCC(=O)NC3CCS(=O)(=O)C3)cc2oc1=O (stereo not drawn)	7	140*	9	-1	1	-10
Cc1cccn2c(=O)c3cc(C(=O)NCc4ccc(F)cc4)c(=N)n(CC4CCCO4)c3nc12 (stereo not drawn)	0	+	7	0	-10	5
Cc1ccc2nc(COC(=O)c3ccc(Cl)nc3)cc(=O)n2c1	20	7	8	0	1	-1
Cc1oc2c(CN3CCCCC3)c(O)ccc2c(=O)c1-c1ccc(Br)cc1	33*	130*	1	2	5	-3
COc1ccc2oc(C(=O)OC(C)C(=O)Nc3ccc(N4CCOCC4)cc3)c(C)c2c1 (stereo not drawn)	13	6	-6	0	-10	-6
CC(/C=C/c1ccccc1)=NNC(=O)c1ccncc1	.	.	.	.	.	1
CN1C(=O)C2(Nc3ccccc3-c3nc4ccccc4n32)c2ccccc21 (stereo not drawn)	12	2	29	-1	1	-2
Cc1ccc(-n2nc(C)c3c(C)c(CCC(=O)NCc4ccco4)c(C)nc32)cc1	14	21	4	5	-9	96*
CCOC(=O)c1cc2c(=O)n3cccc(C)c3nc2n(CC(C)C)c1=NC(=O)c1ccco1	13	+	-7	-1	6	-4
O=Cc1ccc(O)c2ncccc12	9	2	.	.	.	94*
CCc1ccc(O)c2ncccc12	.	.	.	.	.	28
CCOCCCn1c(=NC(=O)c2ccco2)c(C(=O)OCC)cc2c(=O)n3cccc(C)c3nc21	17	+	0	2	1	9
COc1ccccc1/C=C/C=NN1CCN(Cc2ccccc2)CC1	.	.	.	.	.	-4
CCCCS/C(N)=N/N=C/c1cc(C)ccc1O	41*	2	100	0	10	.
COCC(=O)N/N=C(\C)CC(=O)Nc1ccccc1C(N)=O	8	55*	-7	3	8	.
CCCN1CCCc2cc(CCNC(=O)c3cccs3)ccc21	.	.	.	.	.	63*
C=CCc1c(O)c(CC)cc2c(C)cc(=O)oc12	11	+	0	0	4	-15
CCCCCC(=O)NN=Cc1cccs1	.	.	.	.	.	-5
Cc1cc(C(=O)Nc2nc(-c3ccccn3)cs2)on1	.	.	.	.	.	94*
